Reference: PubChem BioAssay (NCI)
Compounds without any hit were thinned out: in the full panel of roughly 79,000, 15% have a hit. Activity calls are given as the source filed them. Rule as the data show it: active = growth inhibition above about 70%; inactive = the rest.

Tests used:
[1] = NCI Yeast Anticancer Drug Screen. Data for the rad50 strain (AID 155);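 also: 0% = growth of vehicle-only cultures of the same strain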; settings: S. cerevisiae rad50 strain growth inhibition; at 50.0 µM; hits give high values
In short: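 Cells are treated with compound, grown, and their growth is then scored against vehicle-only cultures of the same repair-deficient yeast strain.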

[2] = NCI Yeast Anticancer Drug Screen. Data for the mec2-1 strain (AID 157); settings: S. cerevisiae mec2-1 strain, at 50.0 µM, hits give high values
In short: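 Using mec2-1 yeast: add compound, measure growth, express inhibition versus vehicle-treated cultures.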

[3] = NCI Yeast Anticancer Drug Screen. Data for the sgs1 mgt1 strain (AID 161);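 also: 0% = growth of cultures given vehicle only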; settings: S. cerevisiae sgs1 mgt1 strain, at 50.0 µM, hits give high values
In short: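 Compounds are added to genetically altered yeast, and growth is compared with cultures given vehicle alone to give percent inhibition.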

[4] = NCI Yeast Anticancer Drug Screen. Data for the cln2 rad14 strain (AID 165);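 also: 0% = growth equal to vehicle treated cultures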; settings: S. cerevisiae cln2 rad14 strain, at 50.0 µM, hits give high values
In short: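 Yeast strain cln2 rad14, bearing defects in cell cycle control and DNA repair, serves as the test system; values reflect growth inhibition compared with vehicle.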

[5] = NCI Yeast Anticancer Drug Screen. Data for the bub3 strain (AID 167); settings: S. cerevisiae bub3 mutant strain, at 50.0 µM, hits give high values
In short: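 Part of a panel of yeast mutants defective in DNA damage repair or cell cycle regulation. Each strain is grown with compound, and inhibition is calculated relative to solvent-treated cultures.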

[6] = NCI Yeast Anticancer Drug Screen. Data for the mlh1 rad18 strain (AID 175); settings: S. cerevisiae mlh1 rad18 strain growth inhibition; at 50.0 µM; hits give high values
In short: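 Steps: expose repair-defective yeast to compound; measure growth; express inhibition against vehicle-treated controls.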

Measured: growth inhibition

NC(CS)=NCCc1nc2ccccc2[nH]1
inactive: [1] 12.6% | [2] 9.95% | [3] -0.2% | [4] -2.85% | [5] 7.6% | [6] 4.3%

O=P1(C(c2ccccc2)c2ccccc2)OC2CC(Cl)CC(C2)O1 (stereo unspecified)
inactive: [1] 4.9% | [2] -1.85% | [3] -6.9% | [4] -46.8% | [5] 0.25% | [6] -11.9%

NNC(=O)C1CC1
inactive: [1] 0.5% | [2] -25.9% | [3] -5.65% | [4] 2.8% | [5] -14.1% | [6] -4.55%

O=NN(CCCl)C(=O)Oc1ccc2ccccc2c1
inactive: [1] 29.4% | [2] -9.35% | [3] 16.1% | [4] -24.8% | [5] 6.2% | [6] -0.5%

CC(=O)Nc1cccc(OCCOc2ccccc2[N+](=O)[O-])c1
inactive: [1] -0.6% | [2] -11.3% | [3] -8.65% | [4] 3.15% | [5] 4.7% | [6] 8.2%

S=C1SCN(C(c2ccccc2)c2ccccc2)CN1C(c1ccccc1)c1ccccc1
inactive: [1] 12.2% | [2] 22.2% | [3] 9.4% | [4] -20.1% | [5] -4.75% | [6] 28.2%

BrC1=C(c2ccccc2)SC(Br)=C(c2ccccc2)S1
inactive: [1] 1.55% | [2] 4.45% | [3] 1.2% | [4] 21.7% | [5] 5.45% | [6] 3.75%

CCC1=NO[C@@H](C(=O)OCc2ccccc2)[C@H]1C
inactive: [1] -12.2% | [2] 5.25% | [3] -7.2% | [4] -29.2% | [5] 9.15% | [6] -21.4%

CCN(CC)C(=O)c1ccc[n+](CCC(N)=O)c1
inactive: [1] -1.05% | [2] -17.8% | [3] -3% | [4] 14.8% | [5] -8.5% | [6] 6.6%

c1ccc(N=C2N=c3ccccc3=C2c2c(Nc3ccccc3)[nH]c3ccccc23)cc1
inactive: [1] 20.4% | [2] 5.5% | [3] -4.35% | [4] -27.1% | [5] -4.7% | [6] 17.6%

Cc1ccccc1NC(=O)C(=O)CC(=O)c1sc(Nc2ccccc2[N+](=O)[O-])nc1C
inactive: [1] 8.8% | [2] -7.45% | [3] -7.4% | [4] -10.3% | [5] -0.3% | [6] -2.9%

Cn1c(=O)c2c(ncn2Cc2ccccc2)n(C)c1=O
inactive: [1] -1.65% | [2] -13.2% | [3] 3.95% | [4] -10.7% | [5] 45.1% | [6] 4%

CN1CCS(=O)(=O)CC1
inactive: [1] 5.4% | [2] -40% | [3] -17.6% | [4] -2.55% | [5] 1.75% | [6] 5.05%

CC(=O)OC1CCC2(C)C3=CCC4(C)C(C(C)=O)=CCC4C3CCC2C1 (stereo unspecified)
inactive: [1] -27.9% | [2] -21.9% | [3] -29.2% | [4] 12.6% | [5] -22.9% | [6] -23.1%

Nc1cccc(CNC(=O)COc2ccc(Cl)c(Cl)c2)c1
active: [1] 84.7% | [3] 89.7% | [4] 77.2% | [5] 79.8% | [6] 82.8%
inactive: [2] 68.9%

CS(=O)(=O)c1nc2ncnc(N)c2[nH]1
inactive: [1] -6.2% | [2] -18.1% | [3] -6.3% | [4] -22.4% | [5] -27.1% | [6] -4.75%

c1ccc2c(c1)C[N+]1(CCCCCC1)C2
inactive: [1] 7% | [2] 6.05% | [3] 11% | [4] -10.3% | [5] 1.05% | [6] 10.7%

O=C(NC1C=Nc2ccc([N+](=O)[O-])cc2NC1=O)c1ccc(Cl)cc1 (stereo unspecified)
inactive: [1] 13.2% | [2] 7.8% | [3] 7.35% | [4] -18% | [5] -1.85% | [6] -8.5%

Cn1c(=O)c2[nH]c(N/N=N/c3nncs3)nc2n(C)c1=O
inactive: [1] -67.5% | [2] -117% | [3] -51.9% | [4] -19.8% | [5] -19.4% | [6] -117%

Cc1cc2nc3[nH]c(=O)c4c(n3c2cc1C)CCC4
inactive: [1] 0% | [2] -6.8% | [3] 0.2% | [4] -8.95% | [5] 8.45% | [6] -15.2%

CC(C)(C)NC(=O)NCc1cccc(Cl)c1
inactive: [1] 0.25% | [2] -19.6% | [3] -4.15% | [4] -36.1% | [5] -3% | [6] -3.25%

O=C1CCSc2nc(-c3ccc4c(c3)OCO4)nn21
inactive: [1] 7.2% | [2] -8.5% | [3] -13.3% | [4] 15.2% | [5] 4.6% | [6] 9.2%

COc1ccc(CCn2nccc2C)cc1
inactive: [1] -60.9% | [2] -4% | [3] -4.3% | [4] -17.9% | [5] -9.4% | [6] -18.4%

NC1=NN(O)C2=CC(Br)C=CC2=N1 (stereo unspecified)
inactive: [1] 10.3% | [2] -7.4% | [3] 11.6% | [4] 7.55% | [5] 43.1% | [6] 22.4%

Oc1ccc(CCC2CCNCC2)cc1
inactive: [1] 7.75% | [2] 23.4% | [3] 7.7% | [4] -27.2% | [5] -11.1% | [6] -30.1%

CC(=O)Oc1ccc(CC(C)C(C)Cc2ccc(OC(C)=O)c(OC(C)=O)c2)cc1OC(C)=O (stereo unspecified)
inactive: [1] 51% | [2] 23% | [3] 50% | [4] 7.4% | [5] 0.5% | [6] 26.5%

Nc1ncnc2c1nnn2CCCCCC(=O)O
inactive: [1] -6.25% | [2] 27.8% | [3] 21.8% | [4] -7.95% | [5] 11.8% | [6] -13.9%

CSc1cc(=O)[nH]c(=O)[nH]1
inactive: [1] 16.9% | [2] 3.1% | [3] 4.2% | [4] 22.4% | [5] 3.8% | [6] 10.8%

C[N+](C)(C)C=Nc1cccc2c1CCCC2
inactive: [1] 2.6% | [2] -37.8% | [3] -26.4% | [4] -7.05% | [5] 6.05% | [6] 1.55%

CC1(C)C(=O)N=C(N)N1C(=O)OCc1ccccc1
inactive: [1] -11.9% | [2] -4.45% | [3] -6.6% | [4] 13.8% | [5] -10% | [6] -17.5%

O=C(O)c1cc([N+](=O)[O-])ccc1Oc1cccc([N+](=O)[O-])c1
inactive: [1] -30.9% | [2] -1.2% | [3] 1.2% | [4] 27% | [5] 2.95% | [6] -8.25%

CCOC(=O)CCOc1ccccc1
inactive: [1] 8% | [2] 9.1% | [3] 8.45% | [4] 3.8% | [5] -0.85% | [6] 22.8%

CC(C)CCC[C@@H](C)[C@H]1CC[C@H]2[C@@H]3CC=C4C[C@@H](OC(=O)c5cccc6c(=O)c7ccccc7[nH]c56)CC[C@]4(C)[C@H]3CC[C@]12C
inactive: [1] 12.8% | [2] 16.1% | [3] 3.3% | [4] -4.95% | [5] -3.8% | [6] -28.9%

O=C1C(=O)C(CCc2ccccc2)C(=O)/C1=C\c1ccccc1 (stereo unspecified)
inactive: [1] 4.4% | [2] 17.6% | [3] 10.6% | [4] -10.4% | [5] -6.55% | [6] 20.2%

CSC(SC)=C1Sc2cccc(Cl)c2S1
inactive: [1] 1.65% | [2] 11.3% | [3] 29.2% | [4] -14.7% | [5] -15.1% | [6] -13.8%

CCn1cnc2c(=O)n(C)c(=O)n(C)c21
inactive: [1] -31.8% | [2] -17.9% | [3] 4% | [4] -36% | [5] -0.55% | [6] -0.95%

CC(C)CCC[C@@H](C)[C@H]1CC[C@H]2[C@@H]3CC[C@H]4C[C@@H](CCC=C(c5cc(Cl)c(O)c(C(=O)O)c5)c5cc(Cl)c(O)c(C(=O)O)c5)CC[C@]4(C)[C@H]3CC[C@]12C
inactive: [1] 15.3% | [2] 8.35% | [3] 11.4% | [4] -4.2% | [5] 24.5% | [6] -1.75%

Cc1n[nH]c(=O)n1-c1cccnc1
inactive: [1] -0.7% | [2] 1.5% | [3] -9% | [4] -12.3% | [5] 3.55% | [6] 3.6%

O=C1OC(c2ccc(O)c(-c3ccccc3)c2)(c2ccc(O)c(-c3ccccc3)c2)c2c(Cl)c(Cl)c(Cl)c(Cl)c21
inactive: [1] -16.4% | [2] -18.4% | [3] 19.1% | [4] -18.6% | [5] -33.1% | [6] 1.45%

NC(Cc1c[nH]c2ccc(F)cc12)C(=O)O (stereo unspecified)
inactive: [1] -4.35% | [2] -17.5% | [3] -29.8% | [4] -37% | [5] -14.4% | [6] 4.15%

C/C(=N\O)c1ccc(OCc2cc(C(F)(F)F)cc(C(F)(F)F)c2)cc1
inactive: [1] -10.1% | [2] -26.2% | [3] -6.75% | [4] -1.5% | [5] -2.15% | [6] 7.5%
